Screening data as filed in PubChem.
HT1080 IDH1KD tx = kills HT-1080 cells with IDH1 knockdown; 2% of 360,000 active; HT-1080 IDH1 knockdown viability, ATP luminescence, 48 h; Potency, µM (top dose mostly 46.1 µM), inactives show at the top dose activity, negative = toxicity, most hits filed as cytotoxic;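 note: potency is the fitted concentration of half-maximal effect; 0% = DMSO wells and -100% = cell-free medium wells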
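Cytotoxicity counter-line: IDH1KD HT-1080, 48 h, CellTiter-Glo. Curves classed by r2, magnitude and activity.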
IL1B secr inh = blocks inflammasome-driven IL-1 beta release; THP-1 LPS/ATP IL-1B secretion, AlphaLISA, 16 h; hits give low values; activity change, % at 57.5 µM; 4.7% of 360,000 active; in the data active = activity change below about -50%; inconclusive = mostly about -30% to -49%
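THP-1 cells pretreated 1 hr with compounds (up to 57.5 uM final), then stimulated with LPS (250 ng/mL final) plus ATP (1.25 mM final); secreted IL-1B measured by AlphaLISA after 16 hr, decreased signal indicating inhibition.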
HT1080-NT tox = kills 2HG-producing HT-1080-NT fibrosarcoma cells; HT-1080-NT fibrosarcoma viability, CellTiter-Glo ATP luminescence, 48 h; AID 686970; 1.6% of 360,000 active; Potency, µM (series often up to 46.1 µM), without a hit: at the highest dose activity, negative = less viability, hits mostly cytotoxic;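 note: NT is the 2HG producing partner of a matched IDH1 knockdown line; potency is the fitted concentration of half-maximal effect; 0% = DMSO-treated cells and -100% = media-only wells without cells; nearly all actives have a fitted effect of over 55% in size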
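Luminescent CellTiter-Glo readout after 48 hours of compound exposure at 37 degrees C defined viability of HT-1080-NT cells. Activity was normalized to DMSO wells and cell-free media wells; concentration-response curves were fitted and assigned curve classes.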
DT40 TDP1 CPT = growth inhibition of DT40 Tdp1-/-;hTDP1 cells with camptothecin (screen for TDP1 inhibitors); chicken DT40 Tdp1-/-;hTDP1 cells + 20 nM CPT, ATP luminescence, 48 h; Potency, µM (series often up to 46.2 µM), for the others: at the highest dose activity change, negative = growth inhibition, hits mostly inhibitors; 12% of 420,000 active; AID 686979; note: potency is the fitted concentration of half-maximal effect; nearly all actives have a fitted effect of over 55% in size
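Cell growth measured by CellTiter-Glo luminescence after a minimum 48 h, 37 C compound exposure with 20 nM CPT in Tdp1-knockout DT40 cells stably expressing hTDP1, seeded 400/well; qHTS titration format.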
TDP1 cell noCPT = qHTS for Inhibitors of human tyrosyl-DNA phosphodiesterase 1 (TDP1): qHTS in cells in absence of CPT | DT40 Tdp1-/- hTDP1 cells, no CPT, ATP luminescence, 48 h | Potency, µM (highest dose often 46.2 µM), for the others: at the top dose activity change, negative = growth inhibition, actives largely listed as inhibitors | 15% of 420,000 active | AID 686978, 2013; note: potency is the fitted concentration of half-maximal effect; nearly all actives have a fitted effect of over 55% in size
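Chicken DT40 Tdp1-/- cells stably complemented with human TDP1 were seeded at 400 cells/well with DMSO in place of 20 nM camptothecin. After compound pinning, cells grew at least 48 hr at 37 °C; viability read by CellTiter-Glo luminescence.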
An asterisk follows results filed as active; [ ] = another dose, or the depositor's remark. Compounds with a hit are over-represented: about 19% of the library has one in this group of screens. Unless noted, calls come from the whole dose curve; as a rule, active = well fitted curve in the direction sought with a large enough effect; inconclusive = small, poorly fitted or top-dose-only effect, or another doubt; inactive = no such curve, though single readings can be large; an effect the other way counts as inactive or inconclusive. Unless noted, % is set by controls: 0 for no effect and ±100 for the full control effect.

How did CC(C)C(=O)Nc1nc(-c2ccc([N+](=O)[O-])cc2)cs1 do in these assays?
HT1080 IDH1KD tx: -14%; IL1B secr inh: -16; HT1080-NT tox: -19%; DT40 TDP1 CPT: 9.2µM*; TDP1 cell noCPT: 4.6µM*

What do the screens show for `CC1(c2ccc(Cl)cc2)CC(C)(C)N(C(=O)c2cccc(F)c2)c2ccccc21` (stereo unspecified)?
DT40 TDP1 CPT: inconclusive; TDP1 cell noCPT: 18µM*

Results for Cc1nc(SC2CC(=O)N(c3ccccc3)C2=O)n[nH]1 (stereo unspecified) ?
HT1080 IDH1KD tx: 12%; IL1B secr inh: -23; HT1080-NT tox: 17%; DT40 TDP1 CPT: 1.5µM*; TDP1 cell noCPT: 5.2µM*

Results for COc1ccc(CC(N)c2csc(NC(=O)CCc3ccccc3)n2)cc1 (stereo unspecified) ?
HT1080 IDH1KD tx: inconclusive; IL1B secr inh: inconclusive; HT1080-NT tox: inconclusive; DT40 TDP1 CPT: 23µM*; TDP1 cell noCPT: 21µM*

Results for CCN(CC(=O)Nc1ccccc1OC)C(=O)c1cc(-c2ccccc2)nn1-c1ccccc1 ?
HT1080 IDH1KD tx: inconclusive; IL1B secr inh: -10; HT1080-NT tox: inconclusive; DT40 TDP1 CPT: 21µM*; TDP1 cell noCPT: inconclusive

Results for COC(=O)C1=C(C(=O)OC)[C@@H]2Nc3ccccc3[C@@]23C[C@@H](C(=O)OC)N(C(=O)NC2CCCCC2)C3=N1 ?
HT1080 IDH1KD tx: 0%; IL1B secr inh: -8; HT1080-NT tox: -8%; DT40 TDP1 CPT: -27%; TDP1 cell noCPT: -23%

What do the screens show for `COC(=O)c1ccc(CNC(=O)C23CC4CC(CC(C4)C2)C3)cc1`?
HT1080 IDH1KD tx: 2%; IL1B secr inh: -6; HT1080-NT tox: -5%; DT40 TDP1 CPT: -29%; TDP1 cell noCPT: inconclusive

What do the screens show for `Nc1c(C(=O)Nc2ccc(OC(F)(F)F)cc2)sc2nc(-c3ccncc3)ccc12`?
DT40 TDP1 CPT: 10µM*; TDP1 cell noCPT: 6.5µM*

How did NNC(=O)c1ccc([N+](=O)[O-])c(CS(=O)(=O)c2ccc(Cl)cc2)c1 do in these assays?
HT1080 IDH1KD tx: -9%; IL1B secr inh: -6; HT1080-NT tox: -12%; DT40 TDP1 CPT: -12%; TDP1 cell noCPT: inconclusive

Results for COCCNC(=S)N1CCN(c2nc(-c3ccc(Cl)cc3)cs2)CC1 ?
HT1080 IDH1KD tx: -20%; IL1B secr inh: -20; HT1080-NT tox: inconclusive; DT40 TDP1 CPT: -8%; TDP1 cell noCPT: inconclusive

What do the screens show for `CCN(CC)CCN(C(=O)c1ccco1)c1nc2cc(C)cc(C)c2s1`?
DT40 TDP1 CPT: inconclusive; TDP1 cell noCPT: 23µM*

How did CN1CCN(c2ccccc2NC(=O)c2ccc(-c3ccccc3)cc2)CC1 do in these assays?
HT1080 IDH1KD tx: inconclusive; IL1B secr inh: -59*; HT1080-NT tox: inconclusive; DT40 TDP1 CPT: inconclusive; TDP1 cell noCPT: 16µM*

How did Cc1cccc(NC2=C(Cl)C(=O)OC2NC(=O)c2ccccc2)c1 (stereo unspecified) do in these assays?
HT1080 IDH1KD tx: -1%; IL1B secr inh: -6; HT1080-NT tox: 9%; DT40 TDP1 CPT: -16%; TDP1 cell noCPT: -13%

Results for CN(C)CCCOC(=O)COc1ccc(C(C)(C)C)cc1 ?
HT1080 IDH1KD tx: -2%; IL1B secr inh: 11; HT1080-NT tox: 2%; DT40 TDP1 CPT: 1%; TDP1 cell noCPT: -1%

Results for Cn1c(-c2ccc(F)cc2)cnc1NCc1cc2c(cc1[N+](=O)[O-])OCO2 ?
HT1080 IDH1KD tx: -7%; IL1B secr inh: -64*; HT1080-NT tox: -3%; DT40 TDP1 CPT: inconclusive; TDP1 cell noCPT: 23µM*

What do the screens show for `O=C(COC(=O)COc1ccccc1[N+](=O)[O-])Nc1ccc(S(=O)(=O)N2CCCCC2)cc1`?
HT1080 IDH1KD tx: 0%; IL1B secr inh: 1; HT1080-NT tox: 1%; DT40 TDP1 CPT: 0%; TDP1 cell noCPT: -18%

Results for Brc1ccc(-c2nnc(-c3ccccc3)c(N3CCSCC3)n2)cc1 ?
HT1080 IDH1KD tx: -10%; IL1B secr inh: -1; HT1080-NT tox: -13%; DT40 TDP1 CPT: inconclusive; TDP1 cell noCPT: 26µM*

How did CCc1ccc(NC(=O)CC(c2cc(OC)c(OC)c(OC)c2)N2Cc3ccccc3C2=O)cc1 (stereo unspecified) do in these assays?
DT40 TDP1 CPT: inconclusive; TDP1 cell noCPT: -4%

How did COc1ccccc1N1CCN(C(=O)CCc2nnc3n(C)c(=O)c4sccc4n23)CC1 do in these assays?
DT40 TDP1 CPT: 0%; TDP1 cell noCPT: -22%

What do the screens show for `CCOc1ccc(Nc2cc(C)nc3ccc(C)cc23)cc1`?
HT1080 IDH1KD tx: inconclusive; IL1B secr inh: -88*; HT1080-NT tox: 29µM*; DT40 TDP1 CPT: 23µM*; TDP1 cell noCPT: inconclusive

How did O=C(O)c1nc2cc(Cl)c(Cl)cc2[nH]c1=O do in these assays?
DT40 TDP1 CPT: 6%; TDP1 cell noCPT: -3%

What do the screens show for `Cc1nn2c(NCc3cccnc3)c3c(nc2c1-c1ccccc1)CCC3`?
HT1080 IDH1KD tx: inconclusive; IL1B secr inh: -76*; HT1080-NT tox: -18%; DT40 TDP1 CPT: inconclusive; TDP1 cell noCPT: inconclusive

How did COc1ccc(-c2noc(C3CCCN(C(=O)CCc4ccccc4)C3)n2)cc1 (stereo unspecified) do in these assays?
HT1080 IDH1KD tx: -16%; IL1B secr inh: -22; HT1080-NT tox: -5%; DT40 TDP1 CPT: 18µM*; TDP1 cell noCPT: inconclusive

What do the screens show for `Cc1ccc(/C=C(\C#N)c2nc(-c3cc4c(ccc5ccccc54)oc3=O)cs2)cc1`?
DT40 TDP1 CPT: 3%; TDP1 cell noCPT: -8%

How did COc1cc(S(=O)(=O)N2CCN(C(=O)c3ccco3)CC2)ccc1Cl do in these assays?
HT1080 IDH1KD tx: 3%; IL1B secr inh: -5; HT1080-NT tox: 1%; DT40 TDP1 CPT: inconclusive; TDP1 cell noCPT: -22%

How did Cc1cc2cc(C#N)c(N3CCN(S(C)(=O)=O)CC3)nc2cc1C do in these assays?
HT1080 IDH1KD tx: -3%; IL1B secr inh: -15; HT1080-NT tox: 2%; DT40 TDP1 CPT: -16%; TDP1 cell noCPT: inconclusive

What do the screens show for `O=C(NN1CCOCC1)c1cc(-c2ccc(Br)cc2)nc2ccccc12`?
HT1080 IDH1KD tx: 7%; IL1B secr inh: -17; HT1080-NT tox: 13%; DT40 TDP1 CPT: inconclusive; TDP1 cell noCPT: 7.3µM*
